Experimental findings from PubChem BioAssay (NCATS) are described below.

“And” between values parts separate entries of the source, which are not always exact repeats. Equal entries are not always repeated. Inconclusive results are not listed. A number with no mark means an inactive call. The source made the active and inactive calls. Calls come from the whole dose curve; as a rule, active = well fitted curve in the direction sought with a large enough effect; inconclusive = small, poorly fitted or top-dose-only effect, or another doubt; inactive = no such curve, though single readings can be large; an effect the other way counts as inactive or inconclusive.

Test [1] concerns HeLa. The test is described as follows: Primary qHTS to identify gynecologic anti-cancer compounds using libraries of approved drugs and bioactive compounds (AID 1345084). Note: nearly all actives have a fitted effect of over 55% in size. The following applies: Gynecologic cancer cell panel viability, ATPlite luminescence, 48 h; series mostly up to 57.5 µM. A digest of the protocol: (§1)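 Cell viability after 48 h drug treatment, ATPlite luminescence readout; five doses.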

The test system of test [2] is Hek293T. Described as above. The following applies: Gynecologic cancer cell panel viability, ATPlite luminescence, 48 h, control line for the selectivity index; series mostly up to 57.5 µM. A digest of the protocol: as §1
Test [3] has as its system JEG-3. Described as above. The following applies: Gynecologic cancer cell panel viability, ATPlite luminescence, 48 h; series mostly up to 57.5 µM. The essentials:
as §1

Test [4] concerns OV90. Described as above. The following applies: Gynecologic cancer cell panel viability, ATPlite luminescence, 48 h; series mostly up to 57.5 µM. The essentials: as §1
Test [5] relates to PA-1. Described as above. The following applies: Gynecologic cancer cell panel viability, ATPlite luminescence, 48 h; series mostly up to 57.5 µM. The essentials: as §1
Test [6] relates to SKOV3. The description is as above. The following applies: Gynecologic cancer cell panel viability, ATPlite luminescence, 48 h; series mostly up to 57.5 µM. A digest of the protocol:
as §1

In test [7] the test system is Tov-21-G. The description is as above. The following applies: Gynecologic cancer cell panel viability, ATPlite luminescence, 48 h; series mostly up to 57.5 µM. The essentials: as §1
In test [8] the test system is Tov112D. Described as above. The following applies: Gynecologic cancer cell panel viability, ATPlite luminescence, 48 h; series mostly up to 57.5 µM. The essentials: as §1
A short description of test [9]: Drug repurposing screens with cells derived from glioblastoma tumor samples (AID 1345199). Note: nearly all actives have a fitted effect of over 40% in size. The following applies: GBM patient neurospheres viability, ATP luminescence, 48 h. The essentials: (§2)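 Primary testing used CD133+ neurospheres from four GBM patients, seven concentrations, 48 h exposure and ATP-based viability; confirmation added three slower-growing patient lines.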

Test [10] relates to astro. Described as above. The following applies: viability, ATP luminescence, 48 h; series mostly up to 45.9 µM. A digest of the protocol: as §2
The mark [11] stands for this setting: at 45.9 µM (top of the series), tumour line B.
The mark [12] stands for this setting: at 45.9 µM (top of the series), tumour line D.
[13] abbreviates: at 46 µM (top of the series), tumour line A.
The mark [14] stands for this setting: at 46.1 µM (top of the series), tumour line C.
Setting [15] is: at 21.2 µM (top of the series), tumour line B.
The mark [16] stands for this setting: at 21.2 µM (top of the series), tumour line D.
Setting [17] is: at 20 µM (top of the series), tumour line C.
% is set by controls: 0 for no effect and ±100 for the full control effect; potency is the fitted concentration of half-maximal effect.

In the case of `CCOc1ccc(NC(=O)CC(C)O)cc1` (configuration not stated), the Potency entry in [1], in test [2], in test [3], in [4], in test [5] and in [6] was “inactive” throughout. Further, the Potency entry in test [7], in test [8] and in test [10] was “inactive” throughout. In addition, the activity, negative = cell killing was -5.84% in test [9] (setting [11]), -16.9% in test [9] (setting [12]), -20.2% in test [9] (setting [13]) and -0.587% in test [9] (setting [14]).

Take `COc1ccc(CN2CCN(C(c3ccc(F)cc3)c3ccc(F)cc3)CC2)c(OC)c1OC`: the Potency result in test [1], in [2], in test [3], in test [4], in [5] and in test [6] was “inactive” throughout. For the same compound, the Potency entry in test [7] and in test [8] was “inactive” in each case. The activity, negative = cell killing in test [9] (setting [14]) was -24.3%. In addition, the results for the Potency in test [9] (tumour line A), in test [9] (tumour line D) and in test [10] were 3.16 µM (active), 11.2 µM (active) and 35.5 µM (active), respectively.

Consider `CC(O)(P(=O)(O)O)P(=O)(O)O`, for which the Potency result in test [1], in [2], in test [3], in test [4], in test [5] and in test [6] was “inactive” throughout. The Potency result in test [7], in test [8] and in test [10] was “inactive” throughout. Further, the activity, negative = cell killing in [9] (setting [11]) is -12.4%; in [9] (setting [12]), 0.0097%; in [9] (setting [13]), -26.7%; in test [9] (setting [14]), -3.69%.

Turning to `O=C1OC(c2ccc(O)cc2)(c2ccc(O)cc2)c2ccccc21`, the Potency result in test [1], in [2], in [3], in test [5], in [7] and in [8] was “inactive” throughout. Besides, the Potency in test [4] is 28.2 µM (active). For the same compound, the activity, negative = cell killing in [9] (setting [11]) was -16.9%; in [9] (setting [12]), -16.2%; in [9] (setting [14]), 2.26%.

Regarding `CC(C)COC(=O)c1ccc(N)cc1`, the Potency entry in test [1], in test [2], in test [3], in [4], in test [5] and in [7] was “inactive” throughout. For the same compound, in test [8], the Potency entry is “inactive”. The activity, negative = cell killing is -9.56% in test [9] (setting [11]), -18.7% in test [9] (setting [12]) and -7.77% in test [9] (setting [14]).

As for `CCN(CC)CCNC(=O)COc1ccc(Cl)cc1`, the Potency entry in test [1], in test [2], in test [3], in test [4], in test [5] and in [6] was “inactive” each time. In addition, the Potency result in test [7], in test [8] and in test [10] was “inactive” throughout. Moreover, the values for the activity, negative = cell killing in test [9] (setting [11]) and in [9] (setting [12]) were 1.81% and -18.1%, respectively.

As to `NC[C@H]1O[C@H](O[C@H]2[C@H](O[C@@H]3O[C@H](CO)[C@@H](O)[C@H]3O)C(O)[C@H](N)C[C@@H]2N)[C@H](N)[C@@H](O)[C@@H]1O` (some centres not stated), the activity change, negative = cytotoxicity was 8.62% [at 11.6 µM] in test [1]; -5.51% [at 11.6 µM] in [2]; -0.299% [at 11.6 µM] in test [3]; 0.648% [at 11.6 µM] in test [4]; 6.06% [at 11.6 µM] in test [5]; -1.1% [at 11.6 µM] in test [6]. Moreover, the values for the activity change, negative = cytotoxicity in test [7] and in test [8] were 9.27% [at 11.6 µM] and 13.5% [at 11.6 µM], respectively. In addition, the activity, negative = cell killing in test [9] (setting [15]) is -5.37%; in test [9] (setting [16]), 0.454%. Besides, the Potency entry in test [10] was “inactive”.

Turning to `O=c1[nH]c(=O)n([C@H]2CCCO2)cc1F`, the Potency result in test [1], in [2], in test [3], in [4], in test [5] and in test [7] was “inactive” each time. The Potency result in test [8] was “inactive”.

For the compound `CC(=O)OCC(=O)NCCCOc1cccc(CN2CCCCC2)c1`, the Potency result in [1], in test [2], in [3], in [4], in test [5] and in test [7] was “inactive” in each case. Moreover, the Potency result in [8] and in test [10] was “inactive” each time. For the same compound, the activity, negative = cell killing was 0.906% and -1.58% in test [9] (setting [11]); -12.4% and -6.14% in test [9] (setting [12]); -17.5% in [9] (setting [13]); -13.4% and 4.52% in test [9] (setting [14]).

Regarding `CCCCC1=NC2(CCCC2)C(=O)N1Cc1ccc(-c2ccccc2-c2nn[nH]n2)cc1`, the Potency entry in [1], in test [2], in test [3], in test [4], in [5] and in test [7] was “inactive” in each case. The Potency entry in test [8] and in test [10] was “inactive” throughout. For the same compound, the activity, negative = cell killing in [9] (setting [11]) is -9.67%; in [9] (setting [12]), -0.133%; in [9] (setting [13]), -12.9%; in test [9] (setting [14]), 8.98%.

Regarding `OC[C@H]1O[C@@H](n2cnc3c(=S)nc[nH]c32)[C@H](O)[C@@H]1O`, the Potency in test [1] is 3.16 µM (active); in test [2] it was 10 µM (active); in [3], 2.51 µM (active); in [4], 8.91 µM (active); in test [5], 5.01 µM (active); in test [7], 0.891 µM (active). Also, in [9] (tumour line A), the Potency is 1.41 µM (active). Also, the Potency result in [6] and in test [10] was “inactive” throughout. In test [9] (setting [11]), the activity, negative = cell killing is -25.4%.

On to `COc1cc(N)c(Cl)cc1C(=O)NC1CCN(CCCOc2ccc(F)cc2)CC1OC` (configuration not stated), for which the Potency entry in [1], in [2], in test [3], in test [5], in test [6] and in test [7] was “inactive” throughout. Also, the Potency entry in [8] and in test [10] was “inactive” in each case. The results for the Potency in [4] and in [9] (tumour line A) were 25.1 µM (active) and 5.62 µM (active), respectively. Also, the activity, negative = cell killing is -1.31% in [9] (setting [17]) and -11.4% in [9] (setting [15]).

As for `CC1=C(C(=O)O)N2C(=O)[C@@H](NC(=O)[C@H](N)c3ccc(O)cc3)[C@H]2SC1`, the Potency entry in [1], in test [2], in test [3], in test [4], in [5] and in test [6] was “inactive” throughout. The Potency result in [7], in test [8] and in [10] was “inactive” in each case. Besides, the values for the activity, negative = cell killing in test [9] (setting [17]), in test [9] (setting [15]) and in test [9] (setting [16]) were -0.623%, -10.2% and -21.8%, respectively.

As to `CN1[C@@H]2CC[C@H]1CC(OC(=O)c1c[nH]c3ccccc13)C2` (some centres not stated), the Potency entry in test [1], in [2], in test [3], in test [4], in test [5] and in test [7] was “inactive” each time. Moreover, in test [8], the Potency result is “inactive”. Also, the figures for the activity, negative = cell killing in test [9] (setting [11]), in test [9] (setting [12]) and in test [9] (setting [14]) were 0.619%, -12.6% and 13.1%, respectively. Besides, the Potency in [9] (tumour line A) was 11.2 µM (active).

Consider `O=C(OCC(O)CO)c1ccccc1Nc1ccnc2cc(Cl)ccc12` (configuration not stated), for which the Potency entry in test [1], in test [2], in test [3], in [4], in [5] and in [6] was “inactive” throughout. The Potency entry in test [7], in [8] and in test [10] was “inactive” each time. Further, the activity, negative = cell killing in test [9] (setting [17]) was 1.49%; in test [9] (setting [15]), -17%.

As to `CCOC(=O)COc1ccc2c(C)c(CCN(CC)CC)c(=O)oc2c1Cl`, the Potency result in test [1], in [2], in test [3], in test [4], in [5] and in [8] was “inactive” in each case. Besides, the Potency in test [6] was 15.8 µM (active); in [9] (tumour line A) it was 11.2 µM (active). Besides, the values for the activity, negative = cell killing in test [9] (setting [11]) and in test [9] (setting [14]) were -13.9% and -21.4%, respectively.
